# Records with an inconclusive call do not appear. A number with no mark means an inactive call. Calls of active or inactive are those of the source. The call rests on the fitted dose curve; in most records, active means well fitted inhibition curve with a large enough effect; inconclusive means small, poorly fitted or top-dose-only effect; inactive means flat fitted curve, though single readings scatter. Where a SMILES comes first, the peptide text is derived from it.
# Key:
# Assay in all cases: Cytotoxic Profiling of Annotated Libraries Using Quantitative High-Throughput Screening (AID 1296008); further: nearly all actives have a fitted effect of over 60% in size
# Conditions in all cases: Five cell lines viability, CellTiter-Glo ATP luminescence, 48-72 h; max response: hits give low values
# [1] = system: CRL-7250
# How it was run: (§1)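 Cytotoxicity was measured as CellTiter-Glo ATP luminescence, read after 10 min at room temperature. Compound treatment of the cells lasted 48 or 72 hr at 37 degrees Celsius in a qHTS format.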
# [2] = system: HEK293
# How it was run: as §1
# [3] = system: HaCat
# How it was run: as §1
# [4] = system: KB-3-1
# How it was run: as §1
# [5] = system: NIH3T3
# How it was run: as §1
# On the % scale 0 is the no-effect control and ±100 the full control effect; potency means the concentration at half of the fitted maximal effect.
compound,measurement,setting,value
CC(=O)[C@@H]1C[C@H](C(C)(C)O[C@@H]2O[C@H](CO)[C@@H](O)[C@H](O)[C@H]2O)CC[C@@]2(CO)OC(=O)C[C@@H]12,max response,[1],-8.92%
same,max response,[2],0.131%
same,max response,[3],4.13%
same,max response,[4],1.24%
same,outcome,[5],inactive
C/C=C(\C)C(=O)OC[C@H]1O[C@@H](O[C@H]2[C@@H](O[C@H]3O[C@H](COC(=O)/C(C)=C/C)[C@@H](O)[C@H](O)[C@H]3O[C@@H]3O[C@H](COC(=O)/C(C)=C/C)[C@@H](O)[C@H](OC(=O)/C(C)=C/C)[C@H]3O)O[C@H](COC(=O)/C(C)=C/C)[C@@H](O)[C@@H]2O)[C@H](O)[C@@H](O)[C@@H]1O,max response,[1],-1.79%
same,max response,[2],-2.95%
same,max response,[3],-1.65%
same,max response,[4],7.25%
same,outcome,[5],inactive
CC(=O)O[C@@H]1C(O)C[C@@]2(C)C(CC[C@@H](C)C23Cc2c(O)cc4c(c2O3)CNC4=O)C1(C)C (stereo not given in full),max response,[1],0.238%
same,max response,[2],1.81%
same,outcome,[3],inactive
same,max response,[4],-3.56%
same,max response,[5],-7.87%
N[C@@H](CC(=O)Nc1ccc(Oc2cc(F)c(F)cc2Br)cc1)C(=O)O,max response,[1],-23%
same,max response,[2],-28.9%
same,outcome,[3],inactive
same,max response,[4],-3.53%
same,max response,[5],0.0129%
COC(=O)C[C@@H]1C(C(=O)O)=CO[C@@H](O[C@@H]2O[C@H](CO)[C@@H](O)[C@H](O)[C@H]2O)/C1=C\COC(=O)/C=C/c1ccc(O)c(OC)c1,max response,[1],2.29%
same,max response,[2],-2.42%
same,max response,[3],-1.38%
same,outcome,[4],inactive
same,outcome,[5],inactive
COc1ccc(Oc2c(Cl)cnn(C3c4ccccc4-c4ccccc43)c2=O)cc1,max response,[1],-3.95%
same,max response,[2],-2.77%
same,outcome,[3],inactive
same,max response,[4],-2.29%
same,outcome,[5],inactive
O=C(O)C(Cc1ccccc1)NC(=O)C1CCCN1 (stereo not drawn) (H-Pro-Phe-OH; configuration not given here),max response,[1],-5.01%
same,max response,[2],0.403%
same,max response,[3],-6.92%
same,outcome,[4],inactive
same,outcome,[5],inactive
COC(O)(CC(C)C)C1Oc2cc(C)[nH]c(=O)c2O1 (stereo not given),outcome,[1],inactive
same,max response,[2],0.893%
same,outcome,[3],inactive
same,max response,[4],6.46%
same,max response,[5],3.8%
O=C(O[C@@H]1O[C@H](CO)[C@@H](O)[C@H](O)[C@H]1O)c1ccccc1,outcome,[1],inactive
same,outcome,[2],inactive
same,max response,[3],4.66%
same,outcome,[4],inactive
same,max response,[5],4.36%
CC1OC(O[C@@H]2[C@@H](O)[C@H](OC(=O)[C@]34CCC(C)(C)C[C@H]3C3=CCC5[C@@]6(C)CC[C@H](O[C@@H]7O[C@H](C(=O)O)[C@@H](O)[C@H](O[C@@H]8OC[C@@H](O)[C@H](O)[C@H]8O)[C@H]7O[C@@H]7O[C@H](CO)[C@H](O)[C@H](O)[C@H]7O)[C@@](C)(C=O)C6CC[C@@]5(C)[C@]3(C)C[C@H]4O)O[C@H](C)[C@@H]2OC2OC(C)C(OC3OCC(O)C(O)C3O)C(O)C2O)C(O)C(O)C1O (stereo not given in full),max response,[1],4.06%
same,max response,[2],-14.3%
same,max response,[3],-4.11%
same,max response,[4],-3.93%
same,outcome,[5],inactive
COc1ccc(CC(=O)NCc2ccccc2-c2ccccc2C(=O)NCCc2cccnc2)cc1,max response,[1],-3.16%
same,max response,[2],-0.81%
same,outcome,[3],inactive
same,max response,[4],-4.64%
same,outcome,[5],inactive
C/C(=C\C1CCC(C)C2CCC3(C)OC123)C(=O)O (stereo not given),max response,[1],-0.564%
same,max response,[2],-3.45%
same,max response,[3],4.2%
same,max response,[4],8.09%
same,outcome,[5],inactive
CC(=O)OC12CC(C)C(O)C1/C=C(/COC1OC(CO)C(O)C(O)C1O)CCC1C(/C=C(\C)C2=O)C1(C)C (stereo not given),max response,[1],-1.86%
same,max response,[2],-3.67%
same,outcome,[3],inactive
same,outcome,[4],inactive
same,outcome,[5],inactive
C/C=C/C=C/C=C/C(=O)O[C@@H]1C=C(CO)[C@](O)(CO)[C@@]2(C)CCCC(C)(C)[C@H]12,max response,[1],-5.67%
same,Potency,[2],12.8 µM (active)
same,max response,[3],-1.12%
same,outcome,[4],inactive
same,outcome,[5],inactive
CN1CCCC1Cc1c[nH]c2ccc(CCS(=O)(=O)c3ccccc3)cc12 (stereo not given),outcome,[1],inactive
same,max response,[2],-7.1%
same,outcome,[3],inactive
same,max response,[4],7.71%
same,outcome,[5],inactive
CCOc1ccc(-c2cc(NC(=O)c3c(F)cccc3F)c(C(=O)O)s2)cc1,max response,[1],-4.12%
same,max response,[2],1.07%
same,outcome,[3],inactive
same,max response,[4],-17.4%
same,max response,[5],-24.8%
C[C@@H]1C[C@@H](O)[C@@]23CO[C@]2(CO)CCC[C@@H]3[C@@]12C[C@@H](c1ccoc1)OC2=O,max response,[1],-8.12%
same,max response,[2],2.85%
same,max response,[3],-3.9%
same,max response,[4],7.05%
same,outcome,[5],inactive
C=CC1(C)CC=C2C(CCC3C(C)(C(=O)O)CCCC23C)C1 (stereo not given),max response,[1],4.68%
same,max response,[2],-4.6%
same,outcome,[3],inactive
same,max response,[4],7.47%
same,max response,[5],-6.29%
CC(C)C(NC(=O)c1ccc(O)cc1)C(=O)N1CCCC1C(=O)Nc1c(O)cccc1C(=O)O (stereo not given),max response,[1],-0.89%
same,max response,[2],-9.61%
same,max response,[3],-4.47%
same,max response,[4],5.36%
same,outcome,[5],inactive
C[C@]12CC[C@@H]3c4ccc(O)cc4CC[C@H]3[C@@H]1C[C@@H](O[C@@H]1O[C@H](C(=O)O)[C@@H](O)[C@H](O)[C@H]1O)[C@@H]2O,max response,[1],2.29%
same,max response,[2],-7.39%
same,outcome,[3],inactive
same,max response,[4],4.13%
same,max response,[5],-7.98%
CC(NC(=O)c1ccccc1N)C(=O)O (stereo not given),max response,[1],2.02%
same,max response,[2],4.67%
same,outcome,[3],inactive
same,max response,[4],9.06%
same,max response,[5],0.106%
COc1ccnc2[nH]cc(C(=O)C(=O)N3CCN(C(=O)c4ccccc4)CC3C)c12 (stereo not given),max response,[1],0.507%
same,max response,[2],-0.0222%
same,outcome,[3],inactive
same,outcome,[4],inactive
same,max response,[5],-4.76%
CC1=C(CO)CC(C(C)C2CCC3C4CC=C5CC(OC6OC(COC7OC(CO)C(O)C(O)C7O)C(O)C(O)C6O)CC(O)C5(C)C4CCC23C)OC1=O (stereo not given),outcome,[1],inactive
same,max response,[2],-8.19%
same,outcome,[3],inactive
same,max response,[4],-0.551%
same,outcome,[5],inactive
CCNC(=O)C1CC(F)(c2ccc(CN3CCCC3)c(F)c2)C1 (stereo not given),outcome,[1],inactive
same,max response,[2],-0.849%
same,outcome,[3],inactive
same,max response,[4],3.84%
same,outcome,[5],inactive
Cc1ccc(COC(=O)N2CC[C@@H](CNc3ncccn3)[C@@H](F)C2)cc1,max response,[1],-0.943%
same,max response,[2],-31.7%
same,outcome,[3],inactive
same,max response,[4],-17.2%
same,max response,[5],-18.5%
Cc1ncc(Cl)cc1NCc1ccc(C(=O)NC(CC2CCCC2)C(=O)NC2CC2)s1 (stereo not given),outcome,[1],inactive
same,max response,[2],-15.8%
same,max response,[3],-11.9%
same,max response,[4],-1.73%
same,outcome,[5],inactive
CC1CCC2(C(=O)O)CCC3(C)C(=CCC4C5(C)C[C@@H](O)[C@@H](O)C(C)(CO)C5CCC43C)C2C1(C)O (stereo not given in full),max response,[1],-2.68%
same,max response,[2],-0.908%
same,outcome,[3],inactive
same,outcome,[4],inactive
same,outcome,[5],inactive
CC(=O)O[C@@H]1[C@H](O[C@@H]2OC[C@](O)(CO)[C@H]2O)[C@@H](O[C@@H]2O[C@@H](C)[C@H](O)[C@@H](O[C@@H]3O[C@H](CO)[C@@H](O)[C@H](O)[C@H]3O)[C@H]2O)[C@H](OC(=O)[C@]23CCC(C)(C)C[C@H]2C2=CCC4[C@@]5(C)C[C@H](O)[C@H](O[C@@H]6O[C@H](C(=O)O)[C@@H](O)[C@H](O)[C@H]6O)[C@@](C)(C(=O)O)C5CC[C@@]4(C)[C@]2(C)CC3)O[C@@H]1C (stereo not given in full),max response,[1],-6.6%
same,max response,[2],-7.53%
same,outcome,[3],inactive
same,max response,[4],3.25%
same,outcome,[5],inactive
CC(=O)OC[C@@]12C(=O)C[C@@H](C)[C@]3(C[C@@H](c4ccoc4)OC3=O)[C@H]1CC[C@H](OC(C)=O)[C@]21CO1,max response,[1],-3.74%
same,max response,[2],-0.582%
same,outcome,[3],inactive
same,outcome,[4],inactive
same,max response,[5],-0.126%
C=C1CC[C@@H]2C(C)(C)CCC[C@@]2(C)[C@@H]1CC/C(=C/C(=O)OC)COC(C)=O,max response,[1],-1.64%
same,max response,[2],-16.3%
same,outcome,[3],inactive
same,max response,[4],-9.17%
same,outcome,[5],inactive
CC(C)=CC[C@H]1O[C@]2(O)C([C@H]3CCC4[C@@]5(C)CC[C@H](O[C@@H]6O[C@H](CO)[C@H](O)[C@H](O[C@@H]7O[C@H](CO)[C@@H](O)[C@H](O)[C@H]7O)[C@H]6O[C@@H]6O[C@@H](C)[C@H](O)[C@@H](O)[C@H]6O)C(C)(C)C5CC[C@@]4(C)[C@]3(C)[C@H]2O)[C@@]1(C)O (stereo not given in full),max response,[1],0.206%
same,max response,[2],2.46%
same,outcome,[3],inactive
same,max response,[4],9.9%
same,max response,[5],0.989%
O=C(C[C@@H]1C(C(=O)O)=CO[C@@H](O[C@@H]2O[C@H](CO)[C@@H](O)[C@H](O)[C@H]2O)/C1=C\CO)OCCc1ccc(O)cc1,max response,[1],1.31%
same,max response,[2],1.44%
same,max response,[3],-0.66%
same,outcome,[4],inactive
same,outcome,[5],inactive
COc1cc(/C=C/C(=O)O[C@H]2[C@@H]3C=CO[C@@H](O[C@@H]4O[C@H](CO)[C@@H](O)[C@H](O)[C@H]4O)[C@@H]3[C@@]3(CO)O[C@@H]23)ccc1O,outcome,[1],inactive
same,max response,[2],1.49%
same,outcome,[3],inactive
same,outcome,[4],inactive
same,outcome,[5],inactive
C=C1C(O)C(OC(=O)c2ccccc2)C2C(C)(C(=O)O)CCCC2(C)C1CC/C(C)=C\CO (stereo not given),max response,[1],-4.65%
same,max response,[2],-1.62%
same,outcome,[3],inactive
same,max response,[4],5.47%
same,outcome,[5],inactive
O=C(CCc1ccccc1)c1c(O)c([C@@H]2O[C@H](CO)[C@@H](O)[C@H](O)[C@H]2O)c(O)c([C@@H]2O[C@H](CO)[C@@H](O)[C@H](O)[C@H]2O)c1O,max response,[1],-8.34%
same,max response,[2],0.0644%
same,max response,[3],3.51%
same,max response,[4],8.16%
same,outcome,[5],inactive

# — PubChem BioAssay (NCATS)
